Records with an inconclusive call do not appear. Entries that show only a call come without a potency. The source made the active and inactive calls. Unless noted, calls follow the shape of the dose curve; as a rule, active = well fitted curve in the direction sought with a large enough effect in the repeat runs; inconclusive = weak or mixed curves; inactive = no such curve, though single readings can be large; an effect the other way counts as inactive or inconclusive.
How the values were obtained:
[1] = qHTS assay to identify small molecule antagonists of the TGF-beta/Smad signaling pathway - cell viability counter screen (AID 1346824); also: nearly all actives have a fitted effect of over 50% in size; also: potency is read from the fitted curve at half-maximal effect
Method in brief: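 Cytotoxicity counter-screen run in the same wells as the beta-lactamase Smad reporter read: CellTiter-Glo luminescence after 30 min at room temperature. HEK 293T SBE-bla cells had 5 hr compound exposure at 37 C with TGF-beta1 (0.25 ng/mL stock).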

[2] = target: Thyrotropin-releasing hormone receptor (Homo sapiens) (UniProt P34981); test: qHTS assay to identify small molecule agonists of the thyrotropin-releasing hormone receptor (TRHR) signaling pathway (AID 1346891; calls by dose curve; also: series mostly up to about 58 µM)
Sequence of Thyrotropin-releasing hormone receptor (Homo sapiens) (P34981 whole entry, looked up): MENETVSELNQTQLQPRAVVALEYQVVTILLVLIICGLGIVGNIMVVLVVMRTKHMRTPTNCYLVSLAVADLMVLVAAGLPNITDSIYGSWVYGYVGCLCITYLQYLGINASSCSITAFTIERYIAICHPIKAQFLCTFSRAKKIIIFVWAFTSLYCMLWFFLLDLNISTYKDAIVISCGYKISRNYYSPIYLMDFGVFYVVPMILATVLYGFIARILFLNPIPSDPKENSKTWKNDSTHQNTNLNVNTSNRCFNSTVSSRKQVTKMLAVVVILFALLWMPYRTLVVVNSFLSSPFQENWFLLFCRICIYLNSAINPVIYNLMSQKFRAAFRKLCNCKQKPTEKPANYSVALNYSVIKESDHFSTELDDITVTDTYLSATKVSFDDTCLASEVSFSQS
Method in brief: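 TRHR-expressing HEK293 cells were plated 18 h at 37 °C/5% CO2, loaded with calcium dye 2 h at 37 °C, then given compound in DMSO; fluorescence was read kinetically for 3 min at 1 s intervals.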

[3] = Human pregnane X receptor (PXR) small molecule agonists, qHTS cell viability counter screen (AID 1346977); also: nearly all actives have a fitted effect of over 50% in size; also: potency is read from the fitted curve at half-maximal effect
Method in brief: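 PXR-Luc HepG2 cells in medium with 5% charcoal-stripped FBS were pre-incubated 5hr, then exposed to compounds for 24hr at 37C. Viability was read in the same wells by CellTiter-Fluor fluorescence, reagent added after 23hr with a 1hr incubation.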

[4] = Caspase-3/7 induction in HepG2 cells by small molecules, qHTS assay (AID 1346978); also: nearly all actives have a fitted effect of over 15% in size; also: potency is read from the fitted curve at half-maximal effect
Method in brief: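 Caspase-3/7 induction was measured by Caspase-Glo 3/7 luminescence (30 min, room temperature) after a 17 hr compound exposure of wild-type HepG2 cells seeded at 2,000 per well and pre-incubated 5 hr.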

[5] = Caspase-3/7 induction in CHO-K1 cells by small molecules, qHTS cell viability counter screen (AID 1346979); also: nearly all actives have a fitted effect of over 35% in size; also: potency is read from the fitted curve at half-maximal effect
Method in brief: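 Wild-type CHO-K1 cells were seeded at 1,500 per well, rested 5hr at 37 C, then exposed to compounds in DMSO. After 16hr, CellTiter-Fluor reagent was added and fluorescence read 1hr later as the viability measure.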

[6] = Caspase-3/7 induction in CHO-K1 cells by small molecules, qHTS assay (AID 1346980); also: nearly all actives have a fitted effect of over 15% in size; also: potency is read from the fitted curve at half-maximal effect
Method in brief: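 Luminescent Caspase-Glo 3/7 read (30min, room temperature) quantified apoptosis induction. Cells were wild-type CHO-K1, treated with compound for 17hr at 37 C and 5% CO2.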

[7] = Caspase-3/7 induction in HepG2 cells by small molecules, qHTS cell viability counter screen (AID 1346981); also: nearly all actives have a fitted effect of over 30% in size; also: potency is read from the fitted curve at half-maximal effect
Method in brief: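 Fluorescence read-out of live-cell protease activity (CellTiter-Fluor) after 1 hr with reagent. This was measured in the same wells as the caspase-3/7 luminescence, on HepG2 cells exposed to DMSO-dissolved compounds for 16 hr at 37 C.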

[8] = qHTS assay to identify small molecule agonists of the TGF-beta/Smad signaling pathway - cell viability counter screen (AID 1346829); also: nearly all actives have a fitted effect of over 45% in size; also: potency is read from the fitted curve at half-maximal effect
Method in brief: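 Cytotoxicity counter screen: CellTiter-Glo luminescence (30 min, room temperature) measured in the SBE-bla HEK 293T reporter wells after 5 hr compound treatment at 37 C and the 2 hr substrate step.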

[9] = qHTS assay to identify small molecule agonists of the TGF-beta/Smad signaling pathway (AID 1346859; active = well fitted activation curve with a large enough effect in the signal ratio in the repeat runs, not every such curve was filed as active; the % refers to the signal ratio; also: series mostly up to about 77 µM)
Method in brief: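 HEK 293T cells stably carrying a beta-lactamase reporter driven by the Smad binding element were seeded overnight, exposed to DMSO-dissolved compounds for 5 hr at 37 C, 5% CO2, then loaded with FRET substrate for 2 hr at room temperature.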

[10] = target: Thyrotropin-releasing hormone receptor (Homo sapiens) (UniProt P34981); test: qHTS assay to identify small molecule antagonists of the thyrotropin-releasing hormone receptor (TRHR) signaling pathway (AID 1346877; active = well fitted inhibition curve with a large enough effect in the repeat runs, not every such curve was filed as active; also: potency is read from the fitted curve at half-maximal effect)
Method in brief: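 HEK293/TRHR cells, 18 h, 37 °C; Ca2+ dye 2 h; cpd 5 min RT; TRH 1 nM final; fluorescence read 3 min, 1 s intervals; 15 concs, triplicate.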

Structure (SMILES)	Potency [1]	Potency [2]	Potency [3]	Potency [4]	Potency [5]	Potency [6]	Potency [7]	Potency [8]	outcome [9]	Potency [10]
O=C1C=CC(=O)N1c1cccc(N2C(=O)C=CC2=O)c1	54.9 µM (active)	inactive	61.1 µM (active)	inactive	5.45 µM (active)	inactive	61.1 µM (active)	–	–	–
CCOC(=O)[C@H](O)[C@@H](O)C(=O)OCC	–	inactive	inactive	inactive	inactive	inactive	inactive	inactive	inactive	inactive
CCCCCCCC/C=C\CCCCCCCC(=O)N(CCO)CCO	inactive	–	–	inactive	68.3 µM (active)	inactive	–	inactive	–	–
Nc1ccc(N)c([N+](=O)[O-])c1	–	–	–	inactive	40.9 µM (active)	inactive	54.5 µM (active)	–	–	–
CN[C@H]1CC[C@@H](c2ccc(Cl)c(Cl)c2)c2ccc(S(N)(=O)=O)cc21	inactive	inactive	61.1 µM (active)	–	61.1 µM (active)	–	61.1 µM (active)	–	inactive	–
CC/C=C\C/C=C\C/C=C\CCCCCCCC(=O)OC	inactive	inactive	–	–	61.1 µM (active)	–	–	–	–	inactive
CCCCCCCCCC[N+](C)(CCCCCCCCCC)CCC[Si](OC)(OC)OC	–	inactive	–	–	30.6 µM (active)	–	61.1 µM (active)	–	inactive	–
O=C1Cc2ccccc2C1	–	inactive	–	–	68.6 µM (active)	inactive	–	–	–	inactive
C[C@H]1O[C@@H](O[C@H]2CC[C@@]3(C)[C@H](CC[C@@H]4[C@@H]3C[C@@H](O)[C@]3(C)[C@@H](C5=CC(=O)OC5)CC[C@]43O)C2)C[C@H](O)[C@@H]1O[C@H]1C[C@H](O)[C@H](O[C@H]2C[C@H](O)[C@H](O[C@@H]3O[C@H](CO)[C@@H](O)[C@H](O)[C@H]3O)[C@@H](C)O2)[C@@H](C)O1	–	inactive	–	inactive	inactive	inactive	inactive	–	–	inactive
CCCCCCCCCCCCCCCCCCNC(=O)OC1CCN(C(=O)OC[C@H](COC(=O)N(Cc2cccc[n+]2CC)C(=O)c2ccccc2OC)OC)CC1	–	inactive	26.6 µM (active)	inactive	29.8 µM (active)	inactive	–	–	–	inactive
O=C1c2ccccc2C(=O)c2c(Cl)cccc21	inactive	inactive	inactive	inactive	–	inactive	inactive	–	inactive	inactive
CN(C[C@@H](CC[N+]12CCC(C3CCCCC3)(CC1)CC2)c1ccc(Cl)c(Cl)c1)C(=O)c1cc(C(F)(F)F)cc(C(F)(F)F)c1	inactive	inactive	–	inactive	61.1 µM (active)	inactive	68.6 µM (active)	–	–	–
CCCCCCCCOC(=O)c1cc(O)c(O)c(O)c1	inactive	–	–	–	1.09 µM (active)	1.54 µM (active)	–	inactive	–	–
S=C1NC=NC2N=CNC12 (configuration not stated)	3.47 µM (active)	inactive	inactive	inactive	–	inactive	inactive	–	inactive	inactive
CN1CC[C@H](c2c(O)cc(O)c3c(=O)cc(-c4ccccc4Cl)oc23)[C@H](O)C1	inactive	–	0.0944 µM (active)	0.237 µM (active)	0.0944 µM (active)	0.266 µM (active)	0.335 µM (active)	inactive	–	–
CC/C=C(\C)C=O	–	inactive	inactive	inactive	inactive	inactive	inactive	inactive	inactive	inactive
COc1ccc(OC)c(N=Nc2c(O)ccc3ccccc23)c1	–	inactive	10.9 µM (active)	inactive	21.7 µM (active)	inactive	27.3 µM (active)	43.6 µM (active)	–	inactive
Cc1ccc(C=O)cc1	–	inactive	inactive	inactive	inactive	inactive	inactive	inactive	inactive	–
CN(C)CCOc1ccc(/C(=C(/CCCl)c2ccccc2)c2ccccc2)cc1	inactive	inactive	22.8 µM (active)	57.2 µM (active)	51 µM (active)	51 µM (active)	57.2 µM (active)	–	–	–

Structure (SMILES)	Potency [1]	Potency [2]	Potency [3]	Potency [4]	Potency [5]	Potency [6]	Potency [7]	Potency [8]	outcome [9]	Potency [10]
Cn1ccnc1	–	inactive	inactive	inactive	inactive	inactive	inactive	inactive	inactive	inactive
COc1cc([C@@H]2c3cc4c(cc3[C@@H](O[C@@H]3O[C@@H]5CO[C@@H](C)O[C@H]5[C@H](O)[C@H]3O)[C@H]3COC(=O)[C@H]23)OCO4)cc(OC)c1O	inactive	–	–	53.9 µM (active)	–	inactive	inactive	inactive	–	–
CCC1(C)C(=O)N(Cl)C(=O)N1Cl (configuration not stated)	–	inactive	inactive	inactive	inactive	inactive	inactive	inactive	inactive	inactive
CC(=O)[C@]1(O)Cc2c(O)c3c(c(O)c2[C@@H](O[C@H]2C[C@H](N)[C@H](O)[C@H](C)O2)C1)C(=O)c1ccccc1C3=O	inactive	inactive	2.66 µM (active)	2.11 µM (active)	11.9 µM (active)	–	11.9 µM (active)	–	inactive	inactive
c1ccc(-c2nc3ccccc3[nH]2)cc1	inactive	inactive	–	inactive	–	inactive	inactive	–	–	inactive
CCc1c(C)cc(N)c(CC)c1N	–	inactive	inactive	inactive	inactive	inactive	inactive	inactive	inactive	–
Cc1ccc(S(=O)(=O)C(I)I)cc1	–	–	27.3 µM (active)	inactive	15.4 µM (active)	12.2 µM (active)	54.5 µM (active)	49 µM (active)	inactive	10.7 µM (active)
CN1CCN(c2ccccc2/C=C2\SCCN(c3ccc(Cl)c(Cl)c3)C2=O)CC1	–	–	27.3 µM (active)	61.1 µM (active)	61.1 µM (active)	–	61.1 µM (active)	–	–	–
c1ccc(C[P+](c2ccccc2)(c2ccccc2)c2ccccc2)cc1	–	inactive	24.3 µM (active)	inactive	61.1 µM (active)	inactive	–	inactive	–	inactive
NCc1cccc(C2CCN(C(=O)c3ccc(C#Cc4ccccc4F)o3)CC2)c1	–	inactive	–	–	–	–	–	–	inactive	inactive
COc1cc(/C=C/C(=O)CC(=O)/C=C/c2ccc(O)c(OC)c2)ccc1O	–	–	30.8 µM (active)	–	43.5 µM (active)	inactive	30.8 µM (active)	–	–	–
Clc1ccc2c(Cl)ccnc2c1	inactive	–	inactive	inactive	inactive	inactive	inactive	inactive	–	–
CN(C/C=C/c1ccccc1)Cc1cccc2ccccc12	inactive	inactive	inactive	inactive	inactive	inactive	inactive	–	inactive	–
CCN(CC)c1ccc(N=Nc2ccccc2)cc1	–	–	27.3 µM (active)	inactive	48.6 µM (active)	inactive	27.3 µM (active)	inactive	inactive	–
CS(=O)(=O)c1ccc([C@@H](CC2CCCC2)C(=O)Nc2cnccn2)cc1Cl	–	–	–	inactive	61.1 µM (active)	inactive	61.1 µM (active)	–	–	–
CC(C)c1ccc2sc3ccccc3c(=O)c2c1	inactive	–	inactive	inactive	inactive	inactive	inactive	inactive	–	–
Cc1cc(Br)ccc1NC(=O)CCl	inactive	inactive	54.5 µM (active)	inactive	21.7 µM (active)	inactive	61.1 µM (active)	–	–	inactive
CC/C(=C(/c1ccc(O)cc1)c1ccc(OCCN(C)C)cc1)c1ccccc1	–	inactive	18 µM (active)	40.3 µM (active)	32 µM (active)	–	28.5 µM (active)	–	–	–
